# Assay results as given in PubChem BioAssay (NCATS).
# Inconclusive results are not listed. The source made the active and inactive calls. The call rests on the fitted dose curve; in most records, active means well fitted curve in the direction sought with a large enough effect; inconclusive means small, poorly fitted or top-dose-only effect, or another doubt; inactive means no such curve, though single readings can be large; an effect the other way counts as inactive or inconclusive.
# Assays:
# [1] = Quantitative High-Throughput drug screen in 47 multiple myeloma cell lines against the NCATS MIPE library collection: Delta47_JCRB cell viability assay (AID 1918925; further: nearly all actives have a fitted effect of over 45% in size)
# Outline: (§1)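 Myeloma cell lines, 500 cells per well, exposed to MIPE 4.0 library compounds for 48 h at 37C, 5% CO2. Viability from ATP by CellTiter-Glo luminescence; normalised to DMSO (100%) and media-only (0%) wells.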
# [2] = Quantitative High-Throughput drug screen in 47 multiple myeloma cell lines against the NCATS MIPE library collection: EJM_DSMZ cell viability assay (AID 1918926; further: nearly all actives have a fitted effect of over 30% in size)
# Outline: as §1
# [3] = Quantitative High-Throughput drug screen in 47 multiple myeloma cell lines against the NCATS MIPE library collection: ARP1_JJKsccF8 cell viability assay (AID 1918928; further: nearly all actives have a fitted effect of over 40% in size)
# Outline: (§2)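 Myeloma cells at 500 per well in 1536-well format treated with MIPE 4.0 library by pin transfer for 48 h at 37C, 5% CO2. Viability from ATP luminescence (CellTiter-Glo), normalized to DMSO (100%) and media-only (0%) wells.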
# [4] = Quantitative High-Throughput drug screen in 47 multiple myeloma cell lines against the NCATS MIPE library collection: Karpas620_DSMZ cell viability assay (AID 1918959); further: nearly all actives have a fitted effect of over 30% in size
# Outline: (§3)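 Inhibition of cell viability is measured here. Each line was plated at 500 cells per well, treated with MIPE 4.0 drugs, kept 48 hours at 37C, then assayed for ATP content by CellTiter-Glo luminescence.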
# [5] = Quantitative High-Throughput drug screen in 47 multiple myeloma cell lines against the NCATS MIPE library collection: KMM1_JCRB cell viability assay (AID 1918960); further: nearly all actives have a fitted effect of over 30% in size
# Outline: as §2
# [6] = Quantitative High-Throughput drug screen in 47 multiple myeloma cell lines against the NCATS MIPE library collection: JIM3_ECACC cell viability assay (AID 1918963; further: nearly all actives have a fitted effect of over 35% in size)
# Outline: as §3
# [7] = Quantitative High-Throughput drug screen in 47 multiple myeloma cell lines against the NCATS MIPE library collection: JIM1_ECACC cell viability assay (AID 1918964)
# Outline: as §1
# [8] = Quantitative High-Throughput drug screen in 47 multiple myeloma cell lines against the NCATS MIPE library collection: INA6_PLB cell viability assay (AID 1918965; further: nearly all actives have a fitted effect of over 55% in size)
# Outline: (§4)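 qHTS of the MIPE 4.0 collection: 500 myeloma cells/well, 48 h drug exposure at 37C in 5% CO2, then CellTiter-Glo for 5 min at room temperature before luminescence reading.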
# [9] = Quantitative High-Throughput drug screen in 47 multiple myeloma cell lines against the NCATS MIPE library collection: JJN3_DSMZ cell viability assay (AID 1918966; further: nearly all actives have a fitted effect of over 50% in size)
# Outline: as §1
# [10] = Quantitative High-Throughput drug screen in 47 multiple myeloma cell lines against the NCATS MIPE library collection: KMS27_JCRB cell viability assay (AID 1918970); details: KMS27 myeloma cells, CellTiter-Glo ATP viability, 48 h; viability (% of DMSO): at 45.8 µM (top of the series); further: nearly all actives have a fitted effect of over 30% in size
# Outline: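 Each line is seeded at 500 cells per well and treated with library compounds for 48 hours under 37 °C, 5% CO2. CellTiter-Glo is then added for 5 min at room temperature before median relative luminescence is recorded.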
# [11] = Quantitative High-Throughput drug screen in 47 multiple myeloma cell lines against the NCATS MIPE library collection: KMS12BM_JCRB cell viability assay (AID 1918971); further: nearly all actives have a fitted effect of over 35% in size
# Outline: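 Relative luminescence from CellTiter-Glo served as the viability signal, referenced to DMSO-treated (100%) and cell-free medium (0%) controls. Treatment lasted 48 hours at 37C with 500 cells per well.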
# [12] = Quantitative High-Throughput drug screen in 47 multiple myeloma cell lines against the NCATS MIPE library collection: KMS12PE_JCRB cell viability assay (AID 1918972); further: nearly all actives have a fitted effect of over 30% in size
# Outline: as §4
# [13] = Quantitative High-Throughput drug screen in 47 multiple myeloma cell lines against the NCATS MIPE library collection: AMO1_DSMZ cell viability assay (AID 1918927; further: nearly all actives have a fitted effect of over 30% in size)
# Outline: as §1
# [14] = Quantitative High-Throughput drug screen in 47 multiple myeloma cell lines against the NCATS MIPE library collection: ARD_JJKsccE7 cell viability assay (AID 1918929)
# Outline: as §1
# [15] = Quantitative High-Throughput drug screen in 47 multiple myeloma cell lines against the NCATS MIPE library collection: Karpas417_ECACC cell viability assay (AID 1918961); details: Karpas417 myeloma viability, CellTiter-Glo ATP luminescence, 48 h; viability (% of DMSO): at 45.8 µM (top of the series)
# Outline: as §4
# [16] = Quantitative High-Throughput drug screen in 47 multiple myeloma cell lines against the NCATS MIPE library collection: KHM11_PLB cell viability assay (AID 1918962); further: nearly all actives have a fitted effect of over 35% in size
# Outline: as §3
# [17] = Quantitative High-Throughput drug screen in 47 multiple myeloma cell lines against the NCATS MIPE library collection: H1112_PLB cell viability assay (AID 1918967; further: nearly all actives have a fitted effect of over 30% in size)
# Outline: as §1
# [18] = Quantitative High-Throughput drug screen in 47 multiple myeloma cell lines against the NCATS MIPE library collection: Karpas25_ECACC cell viability assay (AID 1918968; further: nearly all actives have a fitted effect of over 35% in size)
# Outline: as §1
# [19] = Quantitative High-Throughput drug screen in 47 multiple myeloma cell lines against the NCATS MIPE library collection: KMS20_JCRB cell viability assay (AID 1918973); further: nearly all actives have a fitted effect of over 45% in size
# Outline: as §1
# Potency means the concentration at half of the fitted maximal effect.
SMILES,Potency [1],Potency [2],Potency [3],Potency [4],Potency [5],Potency [6],Potency [7],Potency [8],Potency [9],Potency [10],Potency [11],Potency [12],Potency [13],Potency [14],Potency [15],Potency [16],Potency [17],Potency [18],Potency [19]
COc1cc([C@H]2Oc3cc([C@H]4Oc5cc(O)cc(O)c5C(=O)[C@H]4O)ccc3O[C@H]2CO)ccc1O,13.2 µM (active),14.8 µM (active),16.6 µM (active),inactive,inactive,16.6 µM (active),inactive,13.2 µM (active),9.35 µM (active),inactive,10.5 µM (active),inactive,–,–,–,–,–,–,–
COc1c(C)cnc(Cn2cnc3c(Cl)nc(N)nc32)c1C,0.264 µM (active),–,0.118 µM (active),0.209 µM (active),0.059 µM (active),0.148 µM (active),–,0.148 µM (active),0.166 µM (active),0.209 µM (active),–,–,0.0833 µM (active),0.0418 µM (active),0.0235 µM (active),0.105 µM (active),0.132 µM (active),0.209 µM (active),0.209 µM (active)
CN[C@@H](C)[C@H]1[C@H](O)C[C@@]2(C)[C@@H]3CC[C@H]4C(C)(C)[C@@H](NC)CC[C@@]45C[C@@]35CC[C@]12C,inactive,inactive,23.5 µM (active),inactive,inactive,inactive,inactive,inactive,inactive,inactive,–,–,–,inactive,–,–,inactive,inactive,–
CC1=C(CC(=O)O)c2cc(F)ccc2C1=Cc1ccc(S(C)=O)cc1 (configuration not stated),3.72 µM (active),0.59 µM (active),–,–,20.9 µM (active),13.2 µM (active),–,18.7 µM (active),10.5 µM (active),–,–,–,4.18 µM (active),11.8 µM (active),14.8 µM (active),–,–,–,9.35 µM (active)
N#CC1(c2cccc(C(=O)Nc3cc(Oc4ccc5nc(NC(=O)C6CC6)sc5n4)ccc3F)c2Cl)CC1,inactive,20.9 µM (active),9.35 µM (active),–,–,–,–,5.9 µM (active),–,–,13.2 µM (active),2.09 µM (active),–,–,0.187 µM (active),–,13.2 µM (active),–,0.469 µM (active)
C=C[C@@H]1CN2CCC1C[C@@H]2C(O)c1ccnc2ccc(OC)cc12 (some centres not stated),inactive,–,1.87 µM (active),inactive,inactive,inactive,inactive,–,16.6 µM (active),inactive,–,inactive,inactive,–,–,inactive,inactive,1.66 µM (active),–
C=C1[C@H](n2cnc3c(=O)[nH]c(N)nc32)C[C@H](O)[C@H]1CO,3.32 µM (active),inactive,–,–,18.7 µM (active),–,–,–,inactive,5.9 µM (active),0.418 µM (active),0.296 µM (active),18.7 µM (active),9.35 µM (active),–,4.69 µM (active),–,2.96 µM (active),–
CC(=O)N1CCN(c2ccc(OCc3nn(C)c(C)c3-c3cccc4c(CCCOc5cc(C)c(Cl)c(C)c5)c(C(=O)O)n(Cc5cccnc5)c34)cc2)CC1,4.69 µM (active),20.9 µM (active),–,26.4 µM (active),–,–,–,1.66 µM (active),–,8.33 µM (active),–,18.7 µM (active),6.62 µM (active),–,–,–,7.43 µM (active),3.32 µM (active),2.96 µM (active)
O=C(NC[C@H](O)CO)c1ccncc1Nc1ccc(I)cc1F,11.8 µM (active),18.7 µM (active),–,0.0296 µM (active),6.62 µM (active),14.8 µM (active),2.35 µM (active),5.9 µM (active),–,1.48 µM (active),–,14.8 µM (active),5.26 µM (active),–,–,–,–,6.62 µM (active),0.0526 µM (active)
C[C@@H]1[C@H](O)[C@@H](C)C=CC=CC=CC=CC=CC=CC=C[C@H](O[C@@H]2O[C@H](C)[C@H](O)[C@H](N)[C@@H]2O)C[C@@H]2O[C@](O)(C[C@@H](O)C[C@@H](O)[C@H](O)CC[C@@H](O)C[C@@H](O)CC(=O)O[C@H]1C)C[C@H](O)[C@@H]2C(=O)O,inactive,inactive,7.43 µM (active),inactive,–,3.32 µM (active),–,–,–,–,2.09 µM (active),–,–,–,–,–,3.32 µM (active),3.32 µM (active),–
Cc1cc(CS(=O)(=O)c2ccccc2)cc(OCc2ccc(CN3CCC[C@H]3CO)cc2)c1,14.8 µM (active),inactive,–,14.8 µM (active),–,20.9 µM (active),–,18.7 µM (active),–,4.18 µM (active),16.6 µM (active),16.6 µM (active),14.8 µM (active),–,3.72 µM (active),–,16.6 µM (active),16.6 µM (active),–
CCOC(=O)[C@H]1O[C@H]1C(=O)N[C@@H](CC(C)C)C(=O)NCCC(C)C,inactive,inactive,–,–,inactive,–,–,inactive,–,inactive,10.5 µM (active),inactive,inactive,inactive,–,inactive,–,–,–
OC(c1cc(C(F)(F)F)nc2c(C(F)(F)F)cccc12)C1CCCCN1 (configuration not stated),26.4 µM (active),18.7 µM (active),–,–,20.9 µM (active),18.7 µM (active),16.6 µM (active),23.5 µM (active),–,–,26.4 µM (active),20.9 µM (active),18.7 µM (active),–,–,–,20.9 µM (active),16.6 µM (active),10.5 µM (active)
